High-throughput results deposited in PubChem BioAssay by National Center for Advancing Translational Sciences (NCATS).
Shiga toxin inh – inhibitors of Shiga toxin in Vero cells | inhibition, % at 38.7 µM | Vero cells, Shiga toxin protein synthesis inhibition reporter | AID 2315 | 9.2% of 290,000 active; in the data active = inhibition mostly above about 28%, no sharp cut-off; inactive = mostly below about 43%; note: 0% is about no effect
Vaccinia mCherry – vaccinia inhibition (mCherry reporter); Potency, µM (top dose mostly 36.5 µM), for the others: top-dose activity change, negative = inhibition, hits mostly inhibitors; Vaccinia virus mCherry reporter infection, fluorescence; 0.63% of 310,000 active; calls by dose curve; tested in A549 cells; note: potency is the fitted concentration of half-maximal effect; % is set by controls: 0 for no effect and ±100 for the full control effect; nearly all actives have a fitted effect of over 35% in size
Lassa entry inh – Lassa virus entry inhibition | Lassa virus pseudotype entry inhibition, cell reporter | Potency, µM (titrated, usually from 37.9 µM), for inactives: top-dose activity change, negative = inhibition, most hits filed as inhibitors | 1.2% of 300,000 active; calls by dose curve; tested in HEK293 cells; note: potency is the fitted concentration of half-maximal effect; % is set by controls: 0 for no effect and ±100 for the full control effect; nearly all actives have a fitted effect of over 50% in size
Marburg entry inh – blocks Marburg virus binding to or entry into cells; Marburg virus pseudotyped entry inhibition, cell reporter; Potency, µM (top dose mostly 37.8 µM), for inactives: top-dose activity change, negative = inhibition, usual class: inhibitors; 1.8% of 300,000 active; calls by dose curve; tested in HEK293 cells; note: potency is the fitted concentration of half-maximal effect; % is set by controls: 0 for no effect and ±100 for the full control effect
Cycloheximide cs – affects cycloheximide protein synthesis inhibition readout, counter-screen. cell reporter, cycloheximide protein synthesis inhibition counterscreen. max response, %. 12% of 300,000 active. AID 2314; in the data active = max response mostly above about 13%, no sharp cut-off; inactive = mostly below about 14%; note: read at 38.3 µM for the half of the compounds with a filed dose; 0% is about no effect
Vaccinia Venus – vaccinia inhibition (Venus reporter); Vaccinia virus Venus reporter expression, fluorescence; Potency, µM (titrated, usually from 36.5 µM), inactives show at the highest dose activity change, negative = inhibition, usual class: inhibitors; 0.46% of 330,000 active; AID 720580; calls by dose curve; tested in A549 cells; note: potency is the fitted concentration of half-maximal effect; % is set by controls: 0 for no effect and ±100 for the full control effect; nearly all actives have a fitted effect of over 30% in size
An asterisk follows results filed as active; i = inactive; ? = inconclusive; nt = not tested or not shown; [ ] = remark or other dose. This excerpt belongs to a sample that is enriched for hits.

SMILES	Shiga toxin inh	Vaccinia mCherry	Lassa entry inh	Marburg entry inh	Cycloheximide cs	Vaccinia Venus
CCCN(Cc1nnc(-c2cccs2)o1)C(=O)CN1C(=O)NC2(CCCCC2)C1=O	nt	-20%	4%	?	nt	-14%
COC(=O)c1cc(OC)c(OC)cc1NCC(=O)Nc1ccc(OC)c(OC)c1	18	i	7%	?	-4	-8%
O=C(Nc1ccccc1C(=O)Nc1ccccc1)c1ccco1	30	i	13%[46.1 µM]	0%[46.1 µM]	6	-9%
NC(=O)COC(=O)c1cccnc1Nc1ccccc1F	-9	-24%	19%	17%[46.1 µM]	9	-9%
Cc1ccc(S(=O)(=O)Nc2ccc3c(c2)OCCO3)c(C)c1NS(C)(=O)=O	-1	-2%	-19%[46.1 µM]	-6%[46.1 µM]	-1	-1%
O=C(/C=C/c1ccco1)Nc1ccc2c(c1)OCO2	113*	0%	?	?	38*	-7%
Cc1ccc2[nH]c(-c3ccccc3)c(CN3CCCC3)c(=O)c2c1	21	-25%	-26%	-26%[46.1 µM]	8	?
Cc1ccc(-n2ncc(C(=O)NCCCN3CCc4ccccc4C3)c2C2CCN(C(=O)OC(C)(C)C)CC2)c(C)c1	nt	-23%	?	nt	nt	-23%
COc1ccc(-c2nc3ccccc3n2Cc2ccc(C)cc2)cc1	44*	nt	1%	9%[46.1 µM]	42*	-19%
CC(C)Oc1ccc(CCN)cc1Cl	-8	i	-15%	?	-2	-2%
C[C@@H]1C[C@@H]2OC(=O)[C@]3(C)[C@H]2[C@@H](OC3(C)O)[C@]2(C)C(=O)C=C[C@H]12 (stereo not given in full)	26*	-13%	nt	nt	31*	?
Cc1ccc(O)c(-c2cc3ccccc3[nH]2)c1	33*	nt	6%	4%	28*	nt
CC(SC(C)C(=O)NN=Cc1cccc(F)c1)C(=O)NN=Cc1cccc(F)c1 (stereo not given)	nt	i	8%[46.1 µM]	15%[46.1 µM]	nt	-3%
COc1cccc2cc(C(=O)N3CCCCCCC3)c(=O)oc12	44*	-8%	12%[46.1 µM]	?	32*	0%
O=C(CSc1nnnn1Cc1ccccc1)Nc1ccc2c(c1)OCO2	33*	-8%	-15%	-6%	13*	-4%
COc1cccc(CSc2nc3ccccc3[nH]2)c1	68	nt	-13%	?	30*	nt
Cc1cc(C)nc(NS(=O)(=O)c2ccc(NC(=S)NC(=O)CC(C)C)cc2)n1	-2	11µM*	-24%	?	-3	11µM*
N#Cc1nc(-c2ccco2)oc1NCc1ccccc1Cl	44	0%	10%	1%	12*	-10%
COC(=O)c1ccccc1NC(=S)NC(=O)CC(C)C	-3	nt	6%	0%	13	nt
Clc1ccc(-c2nnc(COc3ncnc4ccccc34)o2)cc1	55*	-7%	?	?	34*	1%
Cc1ccc(NC(=O)c2ccc(OCC3CCCO3)cc2)nc1 (stereo not given)	nt	-19%	?	?	nt	-3%
O=C(COc1ccc(Br)cc1Br)NC(=O)NC1CCCC1	142*	-16%	-9%	?	59*	-3%
COc1cc(OC)c(/C=N/NC(N)=S)cc1Br	-2	1µM*	?	?	-3	1.3µM*
COc1ccc(Cn2c(=O)[nH]c3cc(C(=O)NC4CCN(Cc5ccccc5)CC4)ccc32)cc1	5	-18%	-25%	9.2µM*	-7	-22%
CCN(CC)c1ccc2cc(C(C)=O)c(=O)oc2c1	80*	?	?	11%	23	-25%
SMILES	Shiga toxin inh	Vaccinia mCherry	Lassa entry inh	Marburg entry inh	Cycloheximide cs	Vaccinia Venus
NS(=O)(=O)c1ccc(N=Nc2c(O)[nH]c3ccc(-c4cnco4)cc23)cc1	nt	nt	13µM*	nt	nt	nt
CN(C)c1ccc(/C=C2\C(=O)Nc3ccccc32)c2ccccc12	-2	nt	nt	nt	-3	nt
COc1cccc(-c2csc(NC(=O)Nc3ccccc3)n2)c1	57*	nt	nt	nt	14*	nt
CCCCOc1ccc(CN(C)c2ncnc(N)n2)cc1	33*	?	24%[14.3 µM]	-10%	15*	?
O=C(NNC(=S)Nc1ccccc1)c1ccc(O)cc1	73*	nt	nt	nt	45*	nt
CCN1C(=O)[C@@H]2[C@H]3[C@H](O)[C@H](O)CC(=NO[C@@H](C)c4cn([C@H](CO)Cc5ccccc5)nn4)[C@@H]3CC[C@H]2C1=O	nt	nt	?	-3%[14.2 µM]	nt	nt
COc1ccc(C(=O)NCCNC(=O)c2ccc(OC)cc2)cc1	nt	3%	-6%[46.1 µM]	-2%[46.1 µM]	nt	16%
CCCCSc1nc(CCC)cc(=O)[nH]1	-16	nt	-2%	-13%	10	nt
O=C(CN1CCOCC1)Nc1nc(-c2ccc(Cl)cc2)cs1	17	i	7.1µM*	?	17	-17%
CSCCC(C(=O)Nc1c(C)cccc1C)n1c(-c2cnc(C)cn2)nc2ccccc21 (stereo not given)	nt	-14%	nt	nt	nt	-7%
CC(C)c1ccc(/C=C2\SC(=O)N(CC(=O)NC3CCS(=O)(=O)C3)C2=O)cc1 (stereo not given)	76*	nt	nt	nt	36*	nt
N#Cc1nc(-c2ccco2)oc1NCc1ccco1	15	i	?	10%	7	-2%
CCOC(=O)N1CCN(C(=O)Cc2ccccc2[N+](=O)[O-])CC1	-7	nt	nt	nt	-2	nt
CC(C)CCNC(=O)c1ccc(Cl)c(N)c1	57*	nt	nt	nt	37*	nt
COc1ccccc1NC(=S)NC(NC(=O)CC(C)C)C(Cl)(Cl)Cl (stereo not given)	-7	nt	nt	nt	7	nt
N#Cc1ccsc1NC(=O)c1ccc(Cl)c([N+](=O)[O-])c1	99*	nt	nt	nt	51*	nt
COc1ccc(Cl)cc1NC(=O)Nc1ccccc1C(N)=O	-9	-6%	nt	nt	8	-22%
O=S(=O)(c1ccc2nc(COc3ccc(Cl)cc3Cl)[nH]c2c1)N1CCOCC1	22	?	-1%	-22%	14*	?
COc1ccc(-c2cc(C(=O)Nc3ccc4c(c3)OCO4)no2)cc1	20	-6%	?	-4%[46.1 µM]	7	4%
C/C(=N/NC(=O)c1ccoc1C)c1ccc(NC(=O)C2CCCC2)cc1	65*	-24%	?	-12%	58*	-11%
CC(=O)N1CCc2c(sc3c2c(=O)n(-c2ccccc2)c(=O)n3Cc2cccc(C(F)(F)F)c2)C1	nt	?	nt	-24%[46.1 µM]	nt	-12%
Cc1c(N/N=C(\C#N)C(=O)c2ccc(Cl)cc2)c(=O)n(-c2ccccc2)n1C	15	11µM*	?	4.1µM*	0	?
Cc1nonc1C(=O)N1CCCC(N2CCN(c3ccc(F)cc3)CC2)C1 (stereo not given)	-8	i	-15%	5%	-3	-19%
Cc1cc2ncc(-c3ccc(Cl)cc3)cn2n1	93*	i	?	7%	37*	-17%
Cc1oc2ccc(O)cc2c1C(=O)c1ccc([N+](=O)[O-])cc1	4	?	-11%	-10%	0	?
SMILES	Shiga toxin inh	Vaccinia mCherry	Lassa entry inh	Marburg entry inh	Cycloheximide cs	Vaccinia Venus
CNc1nc2cccnc2s1	27	nt	nt	nt	8	nt
CC(C)Sc1ccc(C(=O)Nc2ccc(F)cc2F)cn1	50*	-14%	19%	?	48*	-23%
CCOC(=O)c1cccc(C(=O)Nc2nc3ccc(OC)cc3s2)n1	39*	nt	nt	nt	21	nt
O=C(COc1ccccc1C(=O)Nc1ccccc1)Nc1ccccc1F	nt	-9%	nt	nt	nt	-12%
Cc1ccc(N(CC(=O)N2CCCCC2)S(=O)(=O)c2ccc(C)cc2)cc1	20	-4%	?	-23%[46.1 µM]	-4	-5%
O=C(Cn1cccc1C(=O)c1ccccc1)NCc1ccccn1	-18	-12%	?	-1%	-3	1%
